Most compounds without a hit are left out; they make up all but 11% or so of the library.
3T3 cytotox: cytotoxic compounds in NIH 3T3 cells. NIH 3T3 viability, CellTiter-Glo ATP luminescence, 48-72 h. Potency, µM (doses to about 96.7 µM), actives largely listed as inhibitors. 94,000 compounds, 4.3% hits; note: nearly all actives have a fitted effect of over 55% in size
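First NIH 3T3 cells are plated at 400 cells/well; next compound is pinned in; then plates incubate 48 or 72 hr at 37 °C; finally CellTiter-Glo is added and luminescence read after 10 min.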
FLuc inh-1: Photinus pyralis luciferase inhibition | P08659 | purified P. pyralis luciferase, luminescence, biochemical | Potency, µM (doses to about 115 µM), actives largely listed as inhibitors | 76,000 compounds, 2.5% hits; note: nearly all actives have a fitted effect of over 65% in size
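Purified P. pyralis luciferase (10nM final) in 50mM Tris acetate pH 7.5, 10mM Mg acetate, 0.01% Tween-20, 0.05% BSA with 10uM D-luciferin and 10uM ATP. Compounds titrated qHTS. Luminescence imaged on CCD.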
HEK cytotox: kills HEK 293 cells. Potency, µM (top dose mostly 115 µM), usual class: inhibitors. 94,000 compounds, 6.6% hits. HEK 293 viability, ATP luminescence (CellTiter-Glo), 48-72 h; note: nearly all actives have a fitted effect of over 60% in size
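HEK 293 cells seeded at 250 cells/well were exposed to compound for 48 or 72 hr at 37 degree Celsius. Viability taken as ATP content by CellTiter-Glo luminescence.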
NPR1 antag: human Npr1 receptor antagonism; Potency, µM (series often up to 46.3 µM), actives largely listed as inhibitors; P16066; HEK293 hNpr1 GloSensor cGMP, ANP-stimulated luminescence; 76,000 compounds, 1.6% hits; AID 1347048; calls by dose curve; note: nearly all actives have a fitted effect of over 60% in size
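HEK293 cells stably expressing human Npr1 and cGMP GloSensor pGS-40F, loaded 2 h with 2% GloSensor reagent, given compound 30 min at room temperature. Luminescence read before and 20 min after 0.1 nM hNppA.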
FLuc SDR no ATP: binders stabilizing firefly luciferase, without ATP; shares compounds with FLuc inh-1; 1,300 compounds, 7.8% hits; Purified FLuc-C-HiBiT, Nano-Glo HiBiT luminescence, no ATP; Potency, µM (titrated, usually from 32.7 µM), most hits filed as activators; AID 1963318; note: nearly all actives have a fitted effect of over 55% in size
FLuc SDR ATP: binders stabilizing firefly luciferase, plus ATP. shares compounds with FLuc inh-1. purified FLuc-C-HiBiT + ATP, HiBiT complementation luminescence. Potency, µM (top dose mostly 32.7 µM), most hits filed as activators. 1,300 compounds, 8.7% hits. AID 1963319;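 note: signal reports ligand binding via conformational change of the enzyme rather than luciferase catalysis; nearly all actives have a fitted effect of over 55% in size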
FLuc inh-2: firefly luciferase enzyme inhibition; shares compounds with FLuc inh-1; purified FLuc-C-HiBiT enzyme, luciferin luminescence; Potency, µM (highest dose often 32.7 µM), usual class: inhibitors; 1,300 compounds, 42% hits; AID 1963320; note: nearly all actives have a fitted effect of over 70% in size
Of the large screens only hits and unclear results are named; the others gave an inactive call (follow-up assays come after a bar, where shown). Unless noted, calls come from the whole dose curve; as a rule, active = well fitted curve in the direction sought with a large enough effect; inconclusive = small, poorly fitted or top-dose-only effect, or another doubt; inactive = no such curve, though single readings can be large; an effect the other way counts as inactive or inconclusive.

CCc1ccc2oc(-c3ccc(NC(=O)c4ccc(OC)c(Br)c4)cc3)nc2c1	none (no result: 3T3 cytotox, FLuc inh-1, HEK cytotox, NPR1 antag) | FLuc SDR no ATP inactive | FLuc SDR ATP inactive | FLuc inh-2 inactive
O=C(c1ccc2nc(-c3ccncc3)oc2c1)N1CCOCC1	none (no result: FLuc inh-1, NPR1 antag)
CCc1cccc2c(C(CC(=O)NCc3ccc(F)cc3)c3cccc(OC)c3OC)c[nH]c12 (stereo not given)	3T3 cytotox inconclusive, HEK cytotox inconclusive
COc1ccc2c(c1)C(COCc1ccc(C(=O)O)cc1)=CC(C)(C)O2	3T3 cytotox inconclusive (no result: FLuc inh-1, NPR1 antag)
Cc1c(-c2ccccc2F)[nH]c2ccc(CNC(=O)C3CCCN(C(N)=O)C3)cc12 (stereo not given)	3T3 cytotox inconclusive, FLuc inh-1 3.5µM, HEK cytotox inconclusive | FLuc SDR no ATP inactive | FLuc SDR ATP inconclusive | FLuc inh-2 5.6µM
O=C(NCC1CC1)c1cccc(OC2CN(CC3CC=CCC3)C2)c1 (stereo not given)	HEK cytotox inconclusive
COc1cccc(-c2cc(C(=O)NCc3nc(-c4ccccc4)n[nH]3)[nH]n2)c1	3T3 cytotox inconclusive, FLuc inh-1 14µM, HEK cytotox inconclusive | FLuc SDR no ATP inactive | FLuc SDR ATP inactive | FLuc inh-2 inconclusive
O=C(NCC1CN(C(=O)C2CCCCC2)CC12CCOCC2)N1CCCC1 (stereo not given)	3T3 cytotox inconclusive (no result: FLuc inh-1, NPR1 antag)
CC(C)CNC(=O)C1CCCN1Cc1ccc(-c2cncnc2)cc1 (stereo not given)	none (no result: FLuc inh-1, NPR1 antag)
Cn1nccc1C(=O)N[C@@H]1CN(Cc2ccccc2)C[C@H]1CO	HEK cytotox inconclusive
COc1ccc(-c2cc(-c3cn[nH]c3)c3cncn3c2)cn1	3T3 cytotox inconclusive, HEK cytotox inconclusive
COc1ccc(-c2cc(C(=O)N3CCN(C)CC3)c3cnn(C)c3n2)cc1	none (no result: FLuc inh-1, NPR1 antag)
O=C(NCCCc1ccccc1)c1ccc2nc(-c3cccnc3)oc2c1	none (no result: FLuc inh-1, NPR1 antag)
CC(C)(O)CCc1ccc(C(=O)NCCSc2ccccn2)cc1	FLuc inh-1 2.8µM, HEK cytotox inconclusive | FLuc SDR no ATP inactive | FLuc SDR ATP inactive | FLuc inh-2 inconclusive
O=C(c1ccccn1)N1CCC(Oc2ccc(-c3noc(-c4ccccc4)n3)cc2)C1 (stereo not given)	3T3 cytotox inconclusive, FLuc inh-1 11µM, HEK cytotox 22µM | FLuc SDR no ATP inactive | FLuc SDR ATP inactive | FLuc inh-2 inconclusive
CC1CCN(CC2CCCCCN2C(=O)NCc2ccc(F)cc2)CC1 (stereo not given)	none
O=C(O)c1ccc(-c2noc(-c3ccc(C(F)(F)F)cc3)n2)cc1	none (no result: 3T3 cytotox, FLuc inh-1, HEK cytotox, NPR1 antag) | FLuc SDR no ATP inconclusive | FLuc SDR ATP 0.44µM | FLuc inh-2 0.31µM
CCN1CCC(OCCCNC(=O)CCC[C@H]2NC[C@@H]3C[C@H]2CN(Cc2ccccc2)C3)CC1	none
COc1ccc(-c2cc(N3CCCC(NC(=O)c4cc(OC)cc(OC)c4)C3)n[nH]2)cc1 (stereo not given)	3T3 cytotox inconclusive, FLuc inh-1 5.6µM, HEK cytotox inconclusive | FLuc SDR no ATP inactive | FLuc SDR ATP inactive | FLuc inh-2 inconclusive
CC(=O)NC1(C)CCN(Cc2cnc(-c3ccccc3OCc3ccccc3)s2)CC1	3T3 cytotox inconclusive, HEK cytotox inconclusive
COc1ccc(F)cc1-c1ccc(COc2ccc3c(cnn3CCC(=O)O)c2)cc1	FLuc inh-1 22µM, HEK cytotox inconclusive | FLuc SDR no ATP inactive | FLuc SDR ATP inactive | FLuc inh-2 inconclusive
Cc1cc(-c2cc3c(cn2)CN(Cc2cnc[nH]2)CCN3)ccn1	none (no result: 3T3 cytotox, FLuc inh-1, HEK cytotox, NPR1 antag) | FLuc SDR no ATP inactive | FLuc SDR ATP inactive | FLuc inh-2 18µM
CN1CCC2(C1)CN(Cc1ccccc1)c1ccc(C(=O)Nc3ccn(C)n3)cc12 (stereo not given)	3T3 cytotox inconclusive, HEK cytotox inconclusive
COCCN1CCC2(C1)CN(C)c1ccc(C(=O)Nc3ccc(F)cc3)cc12 (stereo not given)	3T3 cytotox inconclusive, FLuc inh-1 2.82µM, HEK cytotox 79.4µM, NPR1 antag inconclusive | FLuc SDR no ATP inconclusive | FLuc SDR ATP inconclusive | FLuc inh-2 7.18µM
Cc1ccc(NC(=O)N[C@H]2C[C@@H](c3nc(-c4ccc(F)cc4)no3)N(C)C2)cc1	3T3 cytotox inconclusive, FLuc inh-1 inconclusive

Assay outcomes as filed in PubChem BioAssay.
